From PubChem
DT40 TDP1 CPT: growth inhibition of DT40 Tdp1-/-;hTDP1 cells with camptothecin (screen for TDP1 inhibitors). chicken DT40 Tdp1-/-;hTDP1 cells + 20 nM CPT, ATP luminescence, 48 h. Potency, µM (highest dose often 46.2 µM), inactives show top-dose activity change, negative = growth inhibition, usual class: inhibitors. 420,000 compounds, 12% hits. AID 686979; note: potency is the fitted concentration of half-maximal effect; % is set by controls: 0 for no effect and ±100 for the full control effect; nearly all actives have a fitted effect of over 55% in size
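Cell growth measured by CellTiter-Glo luminescence after a minimum 48 h, 37 C compound exposure with 20 nM CPT in Tdp1-knockout DT40 cells stably expressing hTDP1, seeded 400/well; qHTS titration format.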
HepG2 tox: counter-screen for TGF-b inhibitors: cytotoxicity in HepG2 cells | HepG2 CAGA-GFP viability, ATP luminescence, 18 h | Potency, µM (highest dose often 46.1 µM), for the others: top-dose activity change, negative = cytotoxicity, hits mostly cytotoxic | 410,000 compounds, 0.76% hits | AID 588856; note: potency is the fitted concentration of half-maximal effect
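HepG2 CAGA-GFP cells (1000/well, DMEM with 1% FBS) received compound, then TGF-beta at 500 pg/mL final, and were incubated 18 hours at 37 degrees C. Viability was read by CellTiter-Glo luminescence. Media-only wells were set as complete cell-killing and DMSO as no toxicity.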
IL-1B inflam inh: blocks inflammasome-driven IL-1 beta release | THP-1 LPS/ATP IL-1B secretion, AlphaLISA, 16 h; hits give low values | activity change, % at 57.5 µM | 360,000 compounds, 4.7% hits | AID 743279; in the data active = activity change below about -50%; inconclusive = mostly about -30% to -49%; note: % is set by controls: 0 for no effect and ±100 for the full control effect
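Secreted IL-1B measured by AlphaLISA bead assay after 16 h compound exposure of THP-1 cells; compounds (final up to 57.5 uM) added 1 h before LPS (250 ng/mL) and ATP (1.25 mM) stimulation; lower signal means less secretion.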
TDP1 cell noCPT: qHTS for Inhibitors of human tyrosyl-DNA phosphodiesterase 1 (TDP1): qHTS in cells in absence of CPT. Potency, µM (titrated, usually from 46.2 µM), without a hit: at the top dose activity change, negative = growth inhibition, most hits filed as inhibitors. AID 686978, 2013. DT40 Tdp1-/- hTDP1 cells, no CPT, ATP luminescence, 48 h. 420,000 compounds, 15% hits; note: potency is the fitted concentration of half-maximal effect; % is set by controls: 0 for no effect and ±100 for the full control effect; nearly all actives have a fitted effect of over 55% in size
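Luminescent ATP content (CellTiter-Glo) served as the growth readout. Knockout chicken DT40 cells expressing human TDP1 were exposed to compounds without camptothecin for a minimum 48 hr at 37 °C.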
TGFb SMAD3 inh: blocks TGF-b signaling; Potency, µM (doses to about 46.1 µM), without a hit: top-dose activity, negative = inhibition, most hits filed as inhibitors; 410,000 compounds, 1.2% hits; AID 588855; HepG2 CAGA-GFP TGF-b/SMAD3 reporter, GFP fluorescence, 18 h; TGF-beta stimulated, 500 pg/mL final; note: potency is the fitted concentration of half-maximal effect; % is set by controls: 0 for no effect and ±100 for the full control effect; nearly all actives have a fitted effect of over 65% in size
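Inhibition was scored as loss of TGF-beta-induced (500 pg/mL final, 18 hours, 37 degrees C) GFP in HEPG2 cells carrying a CAGA-GFP reporter, in DMEM with 1% FBS. Well GFP was summed per cell; Activity was normalised to unstimulated and stimulated DMSO wells, then concentration-response fitting.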
TDP1 block: blocks human tyrosyl-DNA phosphodiesterase 1 | recombinant TDP1, AlphaScreen DNA substrate cleavage | Potency, µM (highest dose often 130 µM), inactives show at the highest dose activity change, negative = inhibition, actives largely listed as inhibitors | 350,000 compounds, 0.28% hits | AID 485290; note: potency is the fitted concentration of half-maximal effect; % is set by controls: 0 for no effect and ±100 for the full control effect; nearly all actives have a fitted effect of over 40% in size
Target sequence (Q9NUW8 whole entry, looked up): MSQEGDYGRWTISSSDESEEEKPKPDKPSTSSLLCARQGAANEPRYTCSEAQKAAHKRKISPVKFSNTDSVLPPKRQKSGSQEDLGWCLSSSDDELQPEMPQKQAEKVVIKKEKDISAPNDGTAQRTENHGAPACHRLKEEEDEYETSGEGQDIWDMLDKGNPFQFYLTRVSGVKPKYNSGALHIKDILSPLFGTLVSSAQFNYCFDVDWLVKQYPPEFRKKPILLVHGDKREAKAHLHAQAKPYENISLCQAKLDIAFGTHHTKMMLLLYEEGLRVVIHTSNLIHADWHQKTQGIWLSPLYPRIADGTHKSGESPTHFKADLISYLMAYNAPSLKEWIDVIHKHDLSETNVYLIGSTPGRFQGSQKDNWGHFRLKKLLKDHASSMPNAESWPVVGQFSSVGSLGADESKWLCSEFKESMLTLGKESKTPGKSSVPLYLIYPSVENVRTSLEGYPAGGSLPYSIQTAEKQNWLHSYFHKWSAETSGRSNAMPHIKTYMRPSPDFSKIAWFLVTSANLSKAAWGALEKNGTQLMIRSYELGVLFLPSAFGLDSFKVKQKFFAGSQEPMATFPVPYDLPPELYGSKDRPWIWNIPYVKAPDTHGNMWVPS
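AlphaScreen read-out: signal falls as enzyme removes the 3' tyrosine-FITC from a 5'-biotinylated DNA oligo (15 nM, 5 min, RT). Enzyme was E. coli-made recombinant Tdp1 at 1 nM, exposed to compound for 15 min beforehand; beads 10 ug/ml, 10 min.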
* hit, by the source's call; ? = inconclusive; / = not tested or not shown; [ ] = remark or other dose. The list is not random: actives were taken first. Their share in the collection is about 19%. Unless noted, calls come from the whole dose curve; as a rule, active = well fitted curve in the direction sought with a large enough effect; inconclusive = small, poorly fitted or top-dose-only effect, or another doubt; inactive = no such curve, though single readings can be large; an effect the other way counts as inactive or inconclusive.

SMILES | DT40 TDP1 CPT | HepG2 tox | IL-1B inflam inh | TDP1 cell noCPT | TGFb SMAD3 inh | TDP1 block
Cc1ccc2nc(-c3ccc(Cl)s3)c(Nc3ccc4c(c3)OCCO4)n2c1 | ? | 1% | / | ? | 0% | 8%
CCc1cc(C(=O)c2ccccc2)c(N)s1 | 26µM* | -29% | -9 | ? | -17% | 10%
CC(C)(C)C1CCC(OC(=O)C[N+]2(C)CCCC2)CC1 (configuration not stated) | 4.1µM* | 17% | 8 | 5.2µM* | 20% | 1%
COc1ccc(NC(=O)COc2cccc3c2CCN(Cc2cccnc2)C3=O)c(OC)c1 | 12µM* | -34% | -26 | 10µM* | ? | 5%
Cc1ccc2nc3c(cc(C(=O)NCc4ccco4)c(=N)n3Cc3ccco3)c(=O)n2c1 | ? | -22% | 6 | 21µM* | 1% | 0%
Cc1occc1-c1nnc(SCCCC(=O)c2ccc(F)cc2)n1C | 18µM* | -18% | -30 | 16µM* | ? | -5%
Cc1cccc(NC(=O)C(=O)NCCc2csc(-c3ccc(F)cc3)n2)c1C | ? | -6% | / | ? | 5% | 4%
CCc1ccc(-c2nc(CS(=O)CC(=O)NCCc3ccc(Cl)cc3)c(C)o2)cc1 (configuration not stated) | ? | -32% | / | ? | ? | 1%
O=C(CSc1nc2ccccc2c(=O)n1-c1ccccc1)NC(=O)CN1CCCC1=O | 12% | -3% | 8 | 3% | 0% | 22µM*
COc1ccc(C(C)=O)cc1COC(=O)c1ccc2c(c1)OCO2 | -17% | -3% | 36 | -18% | 6% | 1%
CC1(C)CC(N=Cc2c(O)n(Cc3ccc4c(c3)OCO4)c(=O)c3ccccc23)CC(C)(C)N1 | 6.5µM* | -16% | -107* | 7.3µM* | 3% | 5%
O=C(c1cccc(Cl)c1)N1CCN(c2ccccn2)CC1 | -25% | -11% | 0 | -26% | 0% | 5%
CC1CCCC(NC(=O)COC(=O)c2cc(=O)[nH]c3ccccc23)C1C (configuration not stated) | 4% | 0% | -1 | 17% | -2% | -1%
Cc1cc(C)c(NC(=O)C2CCN(C(=O)N3CCOc4ccccc43)CC2)c(C)c1 | ? | -27% | / | ? | ? | 1%
Cc1cc(Cl)ccc1OCC(=O)Nc1cccnc1 | -20% | 3% | ? | ? | -7% | /
CC1=C(C(=O)Nc2cccc(C(F)(F)F)c2)C(c2ccccc2)n2ncnc2N1 (configuration not stated) | -30% | -21% | / | -17% | -5% | 4%
O=C(NCc1ccco1)c1cc(-c2cccs2)nc2ccccc12 | ? | -15% | 16 | ? | ? | 0%
COc1ccc(N2CCN(C(=O)C3CCN(S(=O)(=O)N4CCOCC4)CC3)CC2)cc1 | ? | -8% | 13 | 13µM* | -27% | 1%
CCCCc1nn2c(=O)cc(COC(=O)c3ccc4c(c3)OCO4)nc2s1 | -16% | 1% | / | -2% | ? | 7%
CCC1=Nc2cc(C(=O)NCc3ccco3)ccc2Sc2ccc(Cl)cc21 | 1.3µM* | -17% | 29 | 1µM* | ? | 6%
CCSc1nnc(SCC(=O)c2c(N)n(C)c(=O)n(C)c2=O)s1 | ? | -2% | 35 | 23µM* | 14% | /
CCCCCn1nnnc1-c1nc2cc(C)c(C)cc2[nH]c1=O | ? | / | 5 | ? | / | /
COc1cccc(NC(=O)c2oc3ccccc3c2NC(=O)COc2ccccc2C)c1 | -25% | -8% | / | -20% | ? | -1%
COc1ccc2ccc(=O)oc2c1CC(=O)C(C)C | 1% | -1% | -4 | 6% | 13% | 1%
COc1cc2c(cc1OC)C(COc1cccc(C(F)(F)F)c1)NCC2 (configuration not stated) | 21µM* | -23% | -8 | ? | -5% | 4%
SMILES | DT40 TDP1 CPT | HepG2 tox | IL-1B inflam inh | TDP1 cell noCPT | TGFb SMAD3 inh | TDP1 block
CS(=O)(=O)Cc1ccc(C(=O)Nc2cccc(-c3nc4ccccc4[nH]3)c2)cc1 | ? | 11% | -3 | 13µM* | -2% | 5%
O=C(COc1cccc(F)c1)Nc1nc(-c2ccccn2)cs1 | 5.2µM* | -11% | 90 | 2.6µM* | -10% | /
CS(=O)(=O)N1CCCCC1CCN1CCCCC1 (configuration not stated) | 3% | -3% | -11 | -3% | -4% | /
CN(C(=O)Cn1c(Cl)nc2c1c(=O)n(C)c(=O)n2C)C1CCS(=O)(=O)C1 (configuration not stated) | -16% | -18% | 4 | -14% | 24% | 4%
CCc1ccccc1NC(=O)c1sc(-n2nc(C)c(Cc3ccc4c(c3)OCO4)c2C)nc1C | ? | 5% | / | 18µM* | 13% | -2%
CCCC(=O)C1=C(O)C(C(=O)OC)C(C)(C)CC1=Nc1ccc(Br)cc1 (configuration not stated) | ? | 4% | -9 | 23µM* | -16% | -5%
COc1ccc(CC(=O)N2N=C(c3ccncc3)CC2(O)C(F)(F)F)cc1 (configuration not stated) | 5.2µM* | 7% | 34 | 4.6µM* | 0% | 2%
O=C(NC12CC3CC(CC(C3)C1)C2)N1CCN(c2ccccc2)CC1 | ? | -21% | 16 | ? | 4% | /
CC(=O)c1c(Cl)nc2cccc3c2c1-c1ccccc1C3=O | -21% | -23% | ? | ? | -14% | /
